Measured values reported in PubChem BioAssay (NCATS).
Calls of active or inactive are those of the source. How the calls were made is not given here.

system: HIV-1 nucleocapsid protein NCp7 (binding to TG oligonucleotide); assay: HIV Nucleocapsid (AID 346); settings: HIV-1 NC / fluorescein-TGTGTGTG probe, fluorescence polarization;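 further: potency is for inhibitors that block NC binding and lower polarization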
How it was run: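 Inhibition of nucleocapsid binding to single-stranded 5'-TGTGTGTG probe (10 nM) was measured by fluorescence polarization after 1 hr at room temperature with 100 nM protein under high-salt, zinc-containing, reducing conditions.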
Potency means the concentration at half of the fitted maximal effect.

| SMILES | Potency |
| --- | --- |
| COCCNc1ccnc(-c2ccccc2C(F)(F)F)n1 | > 20 µM (inactive) |
| COc1ccccc1CNc1nc(-c2cccc(NS(C)(=O)=O)c2)nc2ccccc12 | > 20 µM (inactive) |
| COCC(=O)N1CCC2(CCCN(Cc3ccc(C#N)cc3)C2)CC1 | > 20 µM (inactive) |
| COc1ccc2[nH]cc(CCNc3ccnc(-c4cccc(NS(C)(=O)=O)c4)n3)c2c1 | > 20 µM (inactive) |
| COc1ccc2[nH]cc(CCNc3ccnc(-c4ccc(C(=O)N(C)C)cc4)n3)c2c1 | > 20 µM (inactive) |
| COc1ccc(CNc2ncnc3ccc(-c4ccc(N(C)C)cc4)cc23)c(OC)c1 | > 20 µM (inactive) |
| CN(C)Cc1ccccc1-c1cc(N(C)C)ncn1 | > 20 µM (inactive) |
| Cn1cccc1C(=O)N1CCC2(CCN(Cc3nccs3)CC2)CC1 | > 20 µM (inactive) |
| CN(C)c1ncc2nc(-c3ccc(Cl)cc3)c(=O)n(C)c2n1 | > 20 µM (inactive) |
| CCNc1ncc2nc(-c3ccc(F)cc3)c(=O)n(Cc3ccc(F)cc3)c2n1 | > 20 µM (inactive) |
| Cc1ccccc1-c1nccc(NCc2cccnc2)n1 | > 20 µM (inactive) |
| O=c1c(-c2ccccc2)nc2cnc(N3CCNCC3)nc2n1Cc1ccc(F)cc1 | > 20 µM (inactive) |
| COc1ccc(CNc2nc(-c3ccccc3OC)nc3ccccc23)c(OC)c1 | > 20 µM (inactive) |
| O=C(c1csnn1)N1CCC2(CCN(Cc3cc(C(F)(F)F)cc(C(F)(F)F)c3)CC2)CC1 | > 20 µM (inactive) |
| O=c1c(-c2ccccc2)nc2cnc(N3CCOCC3)nc2n1CCc1ccccc1 | > 20 µM (inactive) |
| CCNc1ncc2nc(-c3ccccc3)c(=O)n(-c3ccc(OC)cc3)c2n1 | > 20 µM (inactive) |
| O=C(Oc1ccccc1)N1CCC2(CCCN(c3ccccc3)C2)CC1 | > 20 µM (inactive) |
| COc1ccccc1CNc1ccnc(-c2ccoc2)n1 | > 20 µM (inactive) |
| CC(=O)NCCNc1ncnc2ccc(-c3cccc(NS(C)(=O)=O)c3)cc12 | > 20 µM (inactive) |
| COc1ccc2[nH]cc(CCNc3ncncc3-c3c(C)noc3C)c2c1 | > 20 µM (inactive) |

| SMILES | Potency |
| --- | --- |
| CC(C)CN1CCCC2(CCN(C(=O)c3cccn3C)CC2)C1 | > 20 µM (inactive) |
| N#Cc1ccc(CN2CCC3(CC2)CCN(C(=O)c2ccncc2)CC3)cc1 | > 20 µM (inactive) |
| Cc1noc(C)c1C(=O)N1CCC2(CCCN(c3ncccn3)C2)CC1 | > 20 µM (inactive) |
| Cc1noc(C)c1-c1nccc(N(C)C)n1 | > 20 µM (inactive) |
| COc1ccc(NC(=O)N2CC3(CCN(S(=O)(=O)c4ccccc4)CC3)C2)cc1 | > 20 µM (inactive) |
| CS(=O)(=O)Nc1cccc(-c2ccc3ncnc(NCCN4CCOCC4)c3c2)c1 | > 20 µM (inactive) |
| O=C(c1csnn1)N1CCC2(CCCN(Cc3ccccc3)C2)CC1 | > 20 µM (inactive) |
| Cc1nc2cnc(N3CCN(C)CC3)nc2n(CCC#N)c1=O | > 20 µM (inactive) |
| COC(=O)N1CCC2(CCN(Cc3cc(C(F)(F)F)cc(C(F)(F)F)c3)CC2)CC1 | > 20 µM (inactive) |
| CC(=O)N1CCC2(CCN(Cc3cc(C(F)(F)F)cc(C(F)(F)F)c3)CC2)CC1 | > 20 µM (inactive) |
| CN(C)c1ccnc(-c2cccc(NS(C)(=O)=O)c2)n1 | > 20 µM (inactive) |
| O=S(=O)(c1ccccc1)N1CCC2(CCCN(Cc3ccccc3)C2)CC1 | > 20 µM (inactive) |
| COc1ccccc1CN1CCC2(CC1)CCN(C(=O)c1ccco1)CC2 | > 20 µM (inactive) |
| O=C(c1csnn1)N1CCC2(CC1)CN(c1ccccc1)C2 | > 20 µM (inactive) |
| COC(=O)N1CCC2(CCCN(c3cccc(-c4ccccc4)c3)C2)CC1 | > 20 µM (inactive) |
| CCNc1ncc2ncc(=O)n(Cc3cccs3)c2n1 | > 20 µM (inactive) |
| Cn1cccc1C(=O)N1CCC2(CCN(C(=O)Nc3cccc(C#N)c3)CC2)CC1 | > 20 µM (inactive) |
| O=c1c(-c2ccc(Cl)cc2)nc2cnc(N3CCOCC3)nc2n1Cc1ccc(F)cc1 | > 20 µM (inactive) |
| COc1ccc(-c2nc3cnc(N4CCNCC4)nc3n(-c3ccccc3)c2=O)cc1 | > 20 µM (inactive) |
| CN1CCN(c2cc(-c3ccccc3Cl)ncn2)CC1 | > 20 µM (inactive) |
